We go through five compounds from PubChem BioAssay (EPA / NIEHS).

Values joined by “and” are separate entries in the source; they are usually repeats but may differ in a detail not shown here. Identical values can stand only once. A structure can be active in one record and inactive in another. Active and inactive are the calls of the source. The calls were made as follows: active = hit-call score of the fitted dose curve at least 0.9, where 1 is the maximum; inactive = score below 0.9.

Read-out in assay [1]: Collagen I, COL1A1 (gene 1277)
Description: BSK_hDFCGF_CollagenI: BioMAP Diversity Plus: hDFCGF Assay for Collagen I Biomarker Activity (AID 2284250). Particulars: primary human foreskin fibroblasts. An outline of the steps:
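Human skin primary fibroblasts dosed with test chemical, harvested at 24 h, Collagen I quantified by ELISA; parallel SRB staining (0.1% SRB after 10% TCA fixation, 560 nm) tracked cytotoxicity.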

Read-out in assay [2]: Plasminogen activator inhibitor-1 (PAI1), SERPINE1 (gene 5054)
Briefly: BSK_KF3CT_PAI1: BioMAP Diversity Plus: KF3CT Assay for Plasminogen activator inhibitor-1 (PAI1) Biomarker Activity (AID 2284252). The note with it: primary human keratinocytes with fibroblasts. In a few lines:
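ELISA read-out of PAI-1 taken 24 h after chemical treatment of a human skin primary co-culture of keratinocytes and foreskin fibroblasts. Increases over DMSO-treated wells defined activity.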

Read-out in assay [3]: Monocyte Chemoattractant Protein-1 (MCP1), CCL2 (gene 6347)
Description: BSK_IMphg_MCP1: BioMAP Diversity Plus: IMphg Assay for Monocyte Chemoattractant Protein-1 (MCP1) Biomarker Activity (AID 2284253). The note with it: primary human endothelial cells with macrophages. An outline of the steps: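 Human venular endothelial cells co-cultured with macrophages; MCP-1 measured by ELISA 24 hours post-dose and fitted against DMSO. Cytotoxicity monitored by SRB total-protein staining in parallel cultures.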

Read-out in assay [4]: Interleukin-8 (IL8), CXCL8 (gene 3576)
Description: BSK_KF3CT_IL8: BioMAP Diversity Plus: KF3CT Assay for Interleukin-8 (IL8) Biomarker Activity (AID 2284254). The note with it: primary human keratinocytes with fibroblasts. An outline of the steps:
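Chemicals were added to co-cultured human keratinocytes and foreskin fibroblasts, incubated 24 h, then IL-8 was quantified by ELISA. Cytotoxicity was tracked by sulforhodamine B total-protein staining in parallel cultures.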

Read-out in assay [5]: Macrophage Inflammatory Protein-1 Alpha (MIP1a), CCL3 (gene 6348)
Briefly: BSK_IMphg_MIP1a: BioMAP Diversity Plus: IMphg Assay for Macrophage Inflammatory Protein-1 Alpha (MIP1a) Biomarker Activity (AID 2284255). Particulars: primary human endothelial cells with macrophages. An outline of the steps: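 Co-culture of human venular endothelial cells and macrophages exposed to compounds for 24 h; MIP-1a measured by ELISA relative to DMSO. Cytotoxicity assessed in parallel cultures by sulforhodamine B total-protein staining at 560 nm.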

Read-out in assay [6]: Plasminogen activator inhibitor-1 (PAI1), SERPINE1 (gene 5054)
Description: BSK_MyoF_PAI1: BioMAP Diversity Plus: MyoF Assay for Plasminogen activator inhibitor-1 (PAI1) Biomarker Activity (AID 2284256).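 Also: PAI-1 protein level measured by ELISA in fibroblast cultures; PAI-1 read 24 h after compound addition.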 The note with it: primary human lung fibroblasts. An outline of the steps: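 Primary human lung fibroblasts are dosed and incubated 24 h. PAI-1 is then measured by ELISA, while parallel cultures undergo SRB staining for overt cytotoxicity. Increases over DMSO define activity.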

Read-out in a further assay: CD69, CD69 (gene 969)
Description: BSK_IMphg_CD69: BioMAP Diversity Plus: IMphg Assay for CD69 Biomarker Activity (AID 2284257). The note with it: primary human endothelial cells with macrophages. In a few lines: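 Human venular endothelial cells co-cultured with macrophages; CD69 quantified by ELISA 24 h after compound addition. Activity fitted in the positive direction relative to DMSO baseline; cytotoxicity tracked in parallel cultures via SRB total-protein staining.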

Read-out in assay [7]: Eotaxin 3, CCL26 (gene 10344)
Briefly: BSK_BF4T_Eotaxin3: BioMAP Diversity Plus: BF4T Assay for Eotaxin 3 Biomarker Activity (AID 2284258). Particulars: primary human bronchial epithelial cells with fibroblasts. An outline of the steps:
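Co-culture of human bronchial epithelial cells and dermal fibroblasts, exposed to chemicals for 24 h versus DMSO. Eotaxin-3 quantified by ELISA; cytotoxicity checked in parallel cultures by sulforhodamine B total-protein staining.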

Read-out in assay [8]: Monocyte Chemoattractant Protein-1 (MCP1), CCL2 (gene 6347)
Briefly: BSK_BF4T_MCP1: BioMAP Diversity Plus: BF4T Assay for Monocyte Chemoattractant Protein-1 (MCP1) Biomarker Activity (AID 2284259). Particulars: primary human bronchial epithelial cells with fibroblasts. An outline of the steps: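 Co-culture of bronchial epithelial cells and dermal fibroblasts dosed with chemical; MCP-1 measured by ELISA 24 h later. Activity fitted in positive direction versus DMSO; cytotoxicity checked by SRB staining in parallel cultures.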

Read-out in assay [9]: Intercellular Adhesion Molecule 1 (ICAM1), ICAM1 (gene 3383)
Description: BSK_BF4T_ICAM1: BioMAP Diversity Plus: BF4T Assay for Intercellular Adhesion Molecule 1 (ICAM1) Biomarker Activity (AID 2284260). The note with it: primary human bronchial epithelial cells with fibroblasts. An outline of the steps: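 Co-culture of human bronchial epithelial cells and dermal fibroblasts exposed 24 h to chemical; cell-surface ICAM-1 quantified by ELISA. Parallel SRB total-protein staining assessed cytotoxicity; activity fitted relative to DMSO.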

Read-out in assay [10]: Interleukin-8 (IL8), CXCL8 (gene 3576)
Briefly: BSK_MyoF_IL8: BioMAP Diversity Plus: MyoF Assay for Interleukin-8 (IL8) Biomarker Activity (AID 2284261). Particulars: primary human lung fibroblasts. An outline of the steps: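 IL-8 levels were measured by ELISA in human lung fibroblasts harvested 24 h after compound addition. Responses were analysed as gain of signal over the DMSO baseline.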

Read-out in the next assay: CD90, THY1 (gene 7070)
Briefly: BSK_BF4T_CD90: BioMAP Diversity Plus: BF4T Assay for CD90 Biomarker Activity (AID 2284262). The note with it: primary human bronchial epithelial cells with fibroblasts. In a few lines: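 Co-culture of human bronchial epithelial cells and dermal fibroblasts, 24 h compound exposure. Cell-surface CD90 measured by ELISA relative to DMSO; parallel SRB total-protein staining for cytotoxicity.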

Read-out in assay [11]: Interleukin-8 (IL8), CXCL8 (gene 3576)
Briefly: BSK_BF4T_IL8: BioMAP Diversity Plus: BF4T Assay for Interleukin-8 (IL8) Biomarker Activity (AID 2284263). Particulars: primary human bronchial epithelial cells with fibroblasts. An outline of the steps: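 Human bronchial epithelial cells with dermal fibroblasts co-culture; IL-8 measured by ELISA 24 hours after dosing, fitted vs DMSO. Cytotoxicity tracked in parallel cultures by SRB total-protein staining.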

Read-out in assay [12]: Interleukin-1 alpha (IL1a), IL1A (gene 3552)
Description: BSK_BF4T_IL1a: BioMAP Diversity Plus: BF4T Assay for Interleukin-1 alpha (IL1a) Biomarker Activity (AID 2284264). Particulars: primary human bronchial epithelial cells with fibroblasts. An outline of the steps:
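Human bronchial epithelial cells co-cultured with dermal fibroblasts, dosed and read at 24 h. Secreted/surface IL-1α quantified by ELISA; gain-of-signal fitted relative to DMSO baseline. Parallel SRB total-protein staining tracked cytotoxicity.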

Read-out in another assay: Decorin, DCN (gene 1634)
Description: BSK_MyoF_Decorin: BioMAP Diversity Plus: MyoF Assay for Decorin Biomarker Activity (AID 2284265). The note with it: primary human lung fibroblasts. An outline of the steps: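 Compound is added to lung fibroblast cultures; cells incubate 24 h; decorin is then measured by ELISA; the response is analysed upward against DMSO controls.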

Read-out in a further assay: KRT18 (gene 3875)
Briefly: BSK_BF4T_Keratin818: BioMAP Diversity Plus: BF4T Assay for Keratin 818 Biomarker Activity (AID 2284266). The note with it: primary human bronchial epithelial cells with fibroblasts. An outline of the steps: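 Co-culture of human bronchial epithelial cells and dermal fibroblasts, chemical exposure 24 h. Keratin 8/18 measured by ELISA; positive-direction fit vs DMSO. SRB total protein run in parallel cultures for cytotoxicity.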

The nature of assay [13]: BSK_MyoF_SRB: Viability Assessment in the BioMAP Diversity Plus: MyoF Assay (AID 2284267).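 Also: total protein by SRB absorbance in parallel cultures as cytotoxicity measure.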 The note with it: primary human lung fibroblasts. In a few lines: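 Read-out is SRB absorbance at 560 nm, reflecting total protein in parallel lung fibroblast cultures harvested 24 h after compound addition. Cells were TCA-fixed (10%) and stained with 0.1% SRB; activity is referenced to DMSO.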

Read-out in assay [14]: Matrix Metallopeptidase 1 (MMP1), MMP1 (gene 4312)
Briefly: BSK_MyoF_MMP1: BioMAP Diversity Plus: MyoF Assay for Matrix Metallopeptidase 1 (MMP1) Biomarker Activity (AID 2284268). The note with it: primary human lung fibroblasts. In a few lines:
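Lung fibroblast cultures were dosed with test chemicals and, after 24 h, MMP1 levels were measured by ELISA; responses were referenced to DMSO and analysed for increases.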

Read-out in assay [15]: TIMP metallopeptidase inhibitor 1 (TIMP1), TIMP1 (gene 7076)
Briefly: BSK_MyoF_TIMP1: BioMAP Diversity Plus: MyoF Assay for TIMP metallopeptidase inhibitor 1 (TIMP1) Biomarker Activity (AID 2284269). The note with it: primary human lung fibroblasts. In a few lines:
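ELISA read-out of TIMP-1 from primary human lung fibroblast cultures 24 h after compound dosing; gain of signal relative to DMSO vehicle baseline defines activity.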

Read-out in assay [16]: Interferon-inducible T-cell alpha chemoattractant (ITAC), CXCL11 (gene 6373)
Briefly: BSK_hDFCGF_ITAC: BioMAP Diversity Plus: hDFCGF Assay for Interferon-inducible T-cell alpha chemoattractant (ITAC) Biomarker Activity (AID 2284251). Particulars: primary human foreskin fibroblasts. In a few lines: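 Fibroblasts (human foreskin, primary) are treated with chemical, cultured 24 h, then assayed for I-TAC by ELISA. Overt toxicity is checked in parallel cultures by sulforhodamine B staining of total protein at the same time point.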

With `O=C(O)CCC(F)(F)C(F)(F)C(F)(F)C(F)(F)C(F)(F)C(F)(F)C(F)(F)F`, the outcome in [1] is “inactive”; in assay [2], “inactive”; in [3] it was “inactive”; in assay [4] it was “inactive”; in assay [6], “inactive”; in the assay with CD69, CD69 (gene 969) it was “inactive”. Besides, the outcome was “inactive” in assay [7]; “inactive” in assay [8]; “inactive” in assay [9]; “inactive” in assay [10]; “inactive” with CD90, THY1 (gene 7070); “inactive” in [11]. For the same compound, the outcome in [12] was “inactive”; with Decorin, DCN (gene 1634), “inactive”; with KRT18 (gene 3875) it was “inactive”; in assay [13], “inactive”; in [14] it was “inactive”; in assay [15] it was “inactive”. Besides, the concentration at half-maximal activity (AC50) (in general, the concentration at which the activity in the assay is half-maximal) was 4.26 µM (active) in assay [4]; 1.39 µM (active) and 1.57 µM (active) in assay [5]; 726 nM (active) in assay [7]; 0.949 µM (active) in assay [8].

As for `FC(F)(F)C(F)(F)C(F)(F)CC1CO1` (stereo unspecified), the outcome in assay [1], in [2], in assay [3], in assay [4], in assay [5] and in [6] was inactive. For the same compound, the outcome with CD69, CD69 (gene 969) was “inactive”; in assay [7] it was “inactive”; in assay [8], “inactive”; in assay [9] it was “inactive”; in [10] it was “inactive”; in the assay with CD90, THY1 (gene 7070), “inactive”. Besides, the outcome was “inactive” in assay [11]; “inactive” in assay [12]; “inactive” with Decorin, DCN (gene 1634); “inactive” with KRT18 (gene 3875); “inactive” in assay [13]; “inactive” in [14]. Also, in [15], the outcome was inactive.

Consider `OCCCCC(F)(F)C(F)(F)C(F)(F)C(F)(F)F`, for which the result in assay [1], in [2], in assay [3], in [4], in assay [5] and in assay [6] was inactive. The outcome in the assay with CD69, CD69 (gene 969) was “inactive”; in assay [7], “inactive”; in assay [8] it was “inactive”; in assay [9] it was “inactive”; in [10] it was “inactive”; in the assay with CD90, THY1 (gene 7070), “inactive”. Besides, the outcome in assay [11] was “inactive”; in assay [12] it was “inactive”; with Decorin, DCN (gene 1634), “inactive”; in the assay with KRT18 (gene 3875), “inactive”; in [13], “inactive”; in [14], “inactive”. The outcome in assay [15] was inactive.

Turning to `O=S(=O)(O)CCC(F)(F)C(F)(F)C(F)(F)C(F)(F)C(F)(F)C(F)(F)C(F)(F)C(F)(F)F`, the outcome in assay [1], in assay [2], in [3], in assay [4], in [5] and in [6] was inactive. Besides, the outcome was “inactive” with CD69, CD69 (gene 969); “inactive” in assay [8]; “inactive” in [9]; “inactive” in [10]; “inactive” with CD90, THY1 (gene 7070); “inactive” in [11]. In addition, the outcome is “inactive” in [12]; “inactive” with Decorin, DCN (gene 1634); “inactive” in the assay with KRT18 (gene 3875); “inactive” in assay [13]; “inactive” in assay [14]; “inactive” in assay [15]. In addition, the AC50 is 30 µM (active) in assay [4]; 30 µM (active) with CD69, CD69 (gene 969); 15.1 µM (active) and 8.3 µM (active) in [7].

On to `O=S(=O)(OCC(F)(F)F)C(F)(F)C(F)(F)C(F)(F)C(F)(F)F`, for which the outcome is “inactive” in assay [1]; “inactive” in [2]; “inactive” in assay [3]; “inactive” in [4]; “inactive” in assay [6]; “inactive” in the assay with CD69, CD69 (gene 969). Also, the outcome in assay [7] is “inactive”; in assay [8] it was “inactive”; in [9] it was “inactive”; in [10] it was “inactive”; with CD90, THY1 (gene 7070), “inactive”; in assay [11] it was “inactive”. The outcome in assay [12] was “inactive”; with Decorin, DCN (gene 1634), “inactive”; with KRT18 (gene 3875), “inactive”; in assay [13], “inactive”; in [14], “inactive”; in assay [15], “inactive”. Besides, the concentration at half-maximal activity (AC50) in assay [16] is 30 µM (active); in [5] it was 21 µM (active) and 5.95 µM (active).
